In PubChem BioAssay:
Active and inactive are the calls of the source.

How the values were obtained:
[1] = E. coli DRC41 culture turbidity changes, primary screen, E. coli filamentation inducer project, strain DRC41, OD650, 48 h (AID 1152);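 further: E. coli MC1000 strain DRC41 lacking acrAB efflux pump and sulA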; conditions: E. coli DRC41 (acrAB sulA), higher = more signal, called active from +8 up or from −8 down
[2] = small-molecule binders of probe aLefty1, primary screen, biochemical, small-molecule microarray, 635/667 nm fluorescence (AID 1153); conditions: higher = more signal;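 further: score merges spot fluorescence with signal-to-noise ratio from the scanned slide images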
[3] = PSAC antagonists in infected red cells, primary screen, cell-based, P. falciparum Indochina, OD700, 1 h (AID 1154); conditions: P. falciparum Indochina infected RBC osmotic lysis, higher = more signal, called active from +8 up or from −8 down
[4] = PSAC antagonists in infected red cells, primary screen, cell-based, P. falciparum Indochina, OD700, 2 h (AID 1155);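 further: lysis reports solute entry through the parasite surface anion channel PSAC; channel blockers reduce lysis of infected cells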; conditions: P. falciparum Indochina infected erythrocytes, osmotic lysis OD700; higher = more signal, called active from +8 up or from −8 down
[5] = osmotic lysis modulators in infected erythrocytes, primary screen, PSAC antagonist project, cell-based, P. falciparum Indochina, OD700, 3 h (AID 1156); conditions: higher = more signal, called active from +8 up or from −8 down
[6] = PSAC antagonists in infected red cells, primary screen, cell-based, P. falciparum Indochina, OD700, 18 h (AID 1157); conditions: P. falciparum Indochina infected erythrocytes, osmotic lysis OD700, 18 h; higher = more signal, called active from +8 up or from −8 down
[7] = modulators of S6 phosphorylation in cells, primary screen, cell-based, A549, cytoblot, luminescence, serum-stimulated (AID 1158); conditions: A549 phospho-S6 cytoblot, 5 h, higher = more signal;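 further: serum-stimulated A549 lung adenocarcinoma cells; signal is phosphorylated S6 detected by cytoblot immunostaining with HRP secondary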
[8] = molecular target: NADPH oxidase 2 (Homo sapiens) (UniProt P04839); assay: NOX2-dependent H2O2 signal modulators, primary screen, NOX inhibitor project, cell-based, HEK293-NOX2, PMA-stimulated, Amplex Red fluorescence (AID 1159); conditions: 45 min, higher = more signal, called active from +8 up or from −8 down; further: test concentration not given here
NADPH oxidase 2 (Homo sapiens), sequence (P04839 whole entry, looked up): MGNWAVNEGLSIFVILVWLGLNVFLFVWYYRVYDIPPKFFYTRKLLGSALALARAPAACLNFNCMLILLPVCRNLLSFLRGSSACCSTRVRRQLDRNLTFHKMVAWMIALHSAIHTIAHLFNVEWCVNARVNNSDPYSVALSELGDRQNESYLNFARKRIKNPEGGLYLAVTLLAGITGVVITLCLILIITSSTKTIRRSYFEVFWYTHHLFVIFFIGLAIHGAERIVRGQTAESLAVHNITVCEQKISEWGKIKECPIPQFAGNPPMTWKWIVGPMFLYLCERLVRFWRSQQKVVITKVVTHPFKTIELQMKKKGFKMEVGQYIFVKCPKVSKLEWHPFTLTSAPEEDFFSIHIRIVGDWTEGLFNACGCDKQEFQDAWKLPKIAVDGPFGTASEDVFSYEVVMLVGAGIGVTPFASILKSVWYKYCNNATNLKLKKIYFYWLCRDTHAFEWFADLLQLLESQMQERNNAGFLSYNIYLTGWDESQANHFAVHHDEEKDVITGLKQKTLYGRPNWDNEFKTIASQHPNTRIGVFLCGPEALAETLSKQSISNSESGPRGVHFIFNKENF

[9] = molecular target: NADPH oxidase 4 (Homo sapiens) (UniProt Q9NPH5); assay: NOX4-dependent H2O2 signal modulators, primary screen, NOX inhibitor project, cell-based, HEK293-NOX4, tetracycline-induced, Amplex Red fluorescence (AID 1160); conditions: 45 min, higher = more signal, called active from +8 up or from −8 down
NADPH oxidase 4 (Homo sapiens), sequence (Q9NPH5 whole entry, looked up): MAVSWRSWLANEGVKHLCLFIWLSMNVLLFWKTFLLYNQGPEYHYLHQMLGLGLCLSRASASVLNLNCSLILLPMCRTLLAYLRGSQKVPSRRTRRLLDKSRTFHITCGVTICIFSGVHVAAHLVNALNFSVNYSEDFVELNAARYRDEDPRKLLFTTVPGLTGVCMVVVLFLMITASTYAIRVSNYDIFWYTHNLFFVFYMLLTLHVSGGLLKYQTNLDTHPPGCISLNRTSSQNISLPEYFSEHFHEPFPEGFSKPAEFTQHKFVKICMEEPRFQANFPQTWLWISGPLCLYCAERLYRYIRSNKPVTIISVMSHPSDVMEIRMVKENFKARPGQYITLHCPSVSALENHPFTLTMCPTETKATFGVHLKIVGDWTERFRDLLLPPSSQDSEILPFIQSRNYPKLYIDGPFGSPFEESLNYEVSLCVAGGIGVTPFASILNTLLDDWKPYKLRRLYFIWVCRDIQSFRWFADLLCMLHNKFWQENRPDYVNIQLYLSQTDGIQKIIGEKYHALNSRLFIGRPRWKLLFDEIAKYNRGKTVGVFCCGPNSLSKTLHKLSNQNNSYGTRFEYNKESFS

[10] = molecular target: NADPH oxidase 5 (Homo sapiens) (UniProt Q96PH1); assay: NOX5-dependent H2O2 signal modulators, primary screen, NOX inhibitor project, cell-based, HEK293-NOX5, Amplex Red fluorescence (AID 1161); conditions: HEK293-NOX5, ionomycin, 45 min, higher = more signal
NADPH oxidase 5 (Homo sapiens), sequence (Q96PH1 whole entry, looked up): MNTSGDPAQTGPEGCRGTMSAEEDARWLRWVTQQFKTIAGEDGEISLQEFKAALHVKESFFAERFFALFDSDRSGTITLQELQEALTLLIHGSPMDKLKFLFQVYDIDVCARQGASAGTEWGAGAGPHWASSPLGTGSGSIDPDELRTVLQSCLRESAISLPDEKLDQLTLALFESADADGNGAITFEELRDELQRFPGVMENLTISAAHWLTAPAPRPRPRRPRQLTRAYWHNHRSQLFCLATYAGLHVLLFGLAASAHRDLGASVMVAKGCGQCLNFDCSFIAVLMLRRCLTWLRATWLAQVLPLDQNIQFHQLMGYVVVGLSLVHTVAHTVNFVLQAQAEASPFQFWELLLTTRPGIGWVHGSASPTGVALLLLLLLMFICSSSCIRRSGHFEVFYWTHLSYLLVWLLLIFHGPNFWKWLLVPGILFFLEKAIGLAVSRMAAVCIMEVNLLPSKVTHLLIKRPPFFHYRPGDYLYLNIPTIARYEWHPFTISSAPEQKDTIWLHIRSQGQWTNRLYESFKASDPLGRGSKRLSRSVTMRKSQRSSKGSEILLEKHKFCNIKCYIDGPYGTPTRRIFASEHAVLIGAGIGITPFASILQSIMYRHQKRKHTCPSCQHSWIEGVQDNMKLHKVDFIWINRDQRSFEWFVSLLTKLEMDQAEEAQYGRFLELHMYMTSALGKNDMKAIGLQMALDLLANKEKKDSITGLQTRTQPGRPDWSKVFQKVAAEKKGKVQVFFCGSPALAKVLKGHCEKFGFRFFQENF

[11] = A549 cell viability effects, profiling panel, calcein-AM fluorescence, 48 h, basal (AID 1162); conditions: higher = more signal; further: test concentration not given here
[12] = adipocyte viability effects, profiling panel, cell-based, 3T3-L1 adipocytes, calcein-AM fluorescence, 48 h, basal (AID 1163); conditions: 3T3-L1 adipocytes viability, higher = more signal; further: test concentration not given here
[13] = HepG2 cell viability effects, profiling panel, calcein-AM fluorescence, 48 h, basal (AID 1164); conditions: higher = more signal; further: test concentration not given here
[14] = MM1S cell viability effects, profiling panel, calcein-AM fluorescence, 48 h, basal (AID 1165); conditions: higher = more signal;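 further: viability of MM1S multiple myeloma cells under basal unstimulated conditions; test concentration not given here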
[15] = basal RPMI8226 viability, no added stimulus, profiling panel, cell-based, calcein-AM fluorescence, 48 h, PK04 Diversity Set (AID 1166); conditions: RPMI8226 myeloma viability, higher = more signal;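 further: cells grown under basal conditions without added stimulus; test concentration not given here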
[16] = basal HepG2 mitochondrial membrane potential changes, profiling panel, cell-based, JC-1 fluorescence, 24 h, 100 nL compound (AID 1167); conditions: higher = more signal; further: test concentration not given here
[17] = basal 3T3-L1 adipocyte mitochondrial potential changes, profiling panel, cell-based, JC-1 fluorescence, 3T3-L1 adipocytes, 24 h, 100 nL compound (AID 1168); conditions: JC-1 mitochondrial fluorescence, higher = more signal, called active from +8 up or from −8 down; further: test concentration not given here
[18] = basal RPMI8226 mitochondrial membrane potential changes, profiling panel, cell-based, JC-1 fluorescence, 24 h, 100 nL compound (AID 1169); conditions: RPMI8226 myeloma, JC-1 mitochondrial potential fluorescence, higher = more signal; further: test concentration not given here
[19] = basal MM1S mitochondrial membrane potential changes, profiling panel, cell-based, JC-1 fluorescence, 24 h, 100 nL compound (AID 1170); conditions: higher = more signal; further: test concentration not given here
[20] = A549 lung cancer cell viability effects, profiling panel, resazurin fluorescence, 24 h, PK04 Diversity Set (AID 1171); conditions: higher = more signal, called active from +8 up or from −8 down; further: test concentration not given here

SMILES	z-score [1]	composite z-score [2]	z-score [3]	z-score [4]	z-score [5]	z-score [6]	z-score [7]	z-score [8]	z-score [9]	z-score [10]	z-score [11]	z-score [12]	z-score [13]	z-score [14]	z-score [15]	z-score [16]	z-score [17]	z-score [18]	z-score [19]	z-score [20]
COc1cc(CO)cc(I)c1O[C@H]1C=C(C(=O)NCCO)C[C@@H](NC[C@@H]2CCCO2)[C@@H]1O	2.35 (inactive)	-0.0075	3.81 (inactive)	0.585 (inactive)	1.4 (inactive)	0.303 (inactive)	0.687	-0.144 (inactive)	0.492 (inactive)	-0.0544	1	-0.134	0.7	0.583	0.327	0.65	0.239 (inactive)	-0.18	-1.9	0.222 (inactive)
C[N+](C)(C)CCCC[C@@H]1NC(=O)[C@@H]2C[C@H](C(=O)NCCCCCN)[C@H](c3ccc(O)cc3)N2C1=O	1.31 (inactive)	0.906	0.455 (inactive)	0.0158 (inactive)	-0.284 (inactive)	-1.78 (inactive)	0.612	-0.102 (inactive)	-0.316 (inactive)	1.33	1.01	0.641	0.383	0.312	0.828	1.79	-0.13 (inactive)	0.243	0.41	-0.0115 (inactive)
COc1ccc(NN2C(C(O)c3ccc(N(C)C)cc3)C=CC3C(=O)N(C4CCCCC4)C(=O)C32)cc1 (stereo not given)	-0.446 (inactive)	0.384	5.03 (inactive)	0.589 (inactive)	0.193 (inactive)	0.484 (inactive)	-0.25	-0.759 (inactive)	-3.43 (inactive)	-2.98	-0.441	-1.13	-0.173	0.0375	-0.136	-0.134	-0.771 (inactive)	0.651	-1.63	0.19 (inactive)
COCCOC(=O)N1C(=O)[C@@]2(c3ccccc31)[C@H](C(N)=O)[C@H]1C(=O)O[C@H](c3ccccc3)[C@H](c3ccccc3)N1[C@@H]2c1ccc(O)cc1	0.912 (inactive)	-0.649	0.658 (inactive)	-1.28 (inactive)	-0.142 (inactive)	-2.25 (inactive)	2.74	-0.339 (inactive)	-0.637 (inactive)	-0.534	0.75	-0.0824	1.51	0.84	0.248	-0.244	0.571 (inactive)	-0.795	0.119	-1.37 (inactive)
COc1ccc([C@H]2OC[C@@H]3CCC(=O)N32)cc1	0.0137 (inactive)	0.0868	0.4 (inactive)	0.698 (inactive)	-0.297 (inactive)	0.48 (inactive)	0.0166	0.982 (inactive)	0.342 (inactive)	-0.0609	-0.245	-0.315	-0.0392	-0.804	0.502	0.0252	-0.139 (inactive)	-0.225	-0.1	0.109 (inactive)
CC(C)CN1C(=O)[C@@]2(c3ccc([N+](=O)[O-])cc3)CC(=O)N(C3CCCCC3)[C@@H]2c2ccc(CO)cc21	0.511 (inactive)	-0.191	0.531 (inactive)	0.437 (inactive)	0.0909 (inactive)	0.523 (inactive)	-0.277	-0.717 (inactive)	-0.778 (inactive)	-0.209	-0.651	0.16	-0.403	0.246	0.0529	0.0665	-0.339 (inactive)	0.603	-0.214	-0.881 (inactive)
NC(=O)[C@@H]1[C@H]2C(=O)O[C@H](c3ccccc3)[C@H](c3ccccc3)N2[C@H](c2ccc(O)cc2)[C@@]12C(=O)Nc1ccc(C#CC3=CCCCC3)cc12	-1.1 (inactive)	1.47	1.78 (inactive)	1.07 (inactive)	-0.491 (inactive)	1.27 (inactive)	-0.7	0.615 (inactive)	0.196 (inactive)	-0.325	-1.42	-0.0881	-5.06	-3.27	-4.17	-3.59	-1.58 (inactive)	-0.88	-1.94	-0.274 (inactive)
CC(C)(C)OC(=O)CC[C@]1(C(N)=O)N=C(c2ccc(OCCCO)cc2)O[C@H]1c1ccccc1	-0.179 (inactive)	0.762	6.16 (inactive)	-0.927 (inactive)	-0.524 (inactive)	-0.367 (inactive)	0.0312	0.266 (inactive)	-1.12 (inactive)	0.814	-0.73	0.13	-0.61	-0.415	0.37	-1.26	-0.709 (inactive)	0.816	0.335	-0.164 (inactive)
